Test results: PubChem BioAssay
Active and inactive are the calls of the source.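 How the source made its calls, unless noted: active means NADPH fluorescence slope more negative than the mean of all samples by about 3 SD, 99.7% confidence; inactive means the rest.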

Tests used:
[1] = inhibitors of TNFa-induced NFkB p65 translocation, primary screen, imaging, HUVEC, MLSMR starter and 10KST1 sets (AID 438;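 active means inhibition above 20% together with a positive visual image hit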;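 further: compound added about 3h40 before a 20 min TNFalpha stimulation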;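 on inhibition: signal is the nuclear over cytoplasmic p65 intensity ratio per well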); conditions: HUVEC TNFa-induced p65 nuclear translocation; cell count: measured here: nuclei count (cytotoxicity indicator), at 2.08 µM; inhibition: at 2 µM, stronger effect = higher value, 0% TNFa-plus-vehicle, 100% no-TNFa wells
[2] = reduction of polyQ htt aggregates in cells – imaging, exon1htt(103Q)mCFP cells, high-content imaging, primary screen (AID 483;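 active means visual image review flags a hit and inhibition of aggregation exceeds 20%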;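 further: compound exposure lasted 3 days before fixation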;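 on nuclei count: percent of the per-plate median nuclei count of sample wells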); conditions: exon1htt(103Q)mCFP cell line, aggregate imaging, at 2 µM; inhibition of aggregation: stronger effect = higher value; nuclei count: measured here: cell count, toxicity
[3] = endothelial E-selectin expression blockers – imaging, HUVEC, immunofluorescence, MLSMR starter and 10KST1 sets, primary screen (AID 487;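 active means visually confirmed hit in the image check and inhibition above 20%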;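 on inhibition: signal is fraction of cell area covered by stained E-selectin grains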;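 on nuclei count: 100% = median nuclei count of all wells on the same plate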); conditions: HUVEC TNFalpha-induced E-selectin immunofluorescence imaging, at 2 µM; inhibition: stronger effect = higher value; nuclei count: measured here: cell number, toxicity
[4] = molecular target: Voltage-gated potassium channel subunit beta-2 (Rattus norvegicus) (UniProt P62483); assay: inhibitors of rat Kvbeta2 reductase activity – biochemical, NADPH fluorescence, primary screen (AID 622;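 active means fluorescence slope higher than the sample average by over 3 SD, cut at about -0.22 in these data, passing the limit was not always enough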;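 further: slope of raw intensity against log time taken from 70 to 1610 s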); conditions: recombinant KvBeta, 4-cyanobenzaldehyde reduction, at 10 µM, stronger effect = higher value
Sequence of Voltage-gated potassium channel subunit beta-2 (Rattus norvegicus) (P62483 whole entry, looked up): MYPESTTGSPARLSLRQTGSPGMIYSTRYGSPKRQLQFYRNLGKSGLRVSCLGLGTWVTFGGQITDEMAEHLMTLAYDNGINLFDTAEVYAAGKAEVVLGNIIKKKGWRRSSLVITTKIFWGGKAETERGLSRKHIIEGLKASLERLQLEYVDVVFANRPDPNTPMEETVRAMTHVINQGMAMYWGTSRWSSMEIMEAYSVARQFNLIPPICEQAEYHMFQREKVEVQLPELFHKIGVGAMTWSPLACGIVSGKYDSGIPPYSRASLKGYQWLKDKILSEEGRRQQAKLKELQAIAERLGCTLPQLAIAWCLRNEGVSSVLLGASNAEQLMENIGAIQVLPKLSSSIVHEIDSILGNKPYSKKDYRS

[5] = molecular target: Voltage-gated potassium channel subunit beta-2 (Rattus norvegicus) (UniProt P62483); assay: enhancers of rat Kvbeta2 NADPH turnover – biochemical, NADPH fluorescence, primary screen (AID 623); conditions: Recombinant KvBeta, NADPH fluorescence decrease slope, 10 min; at 10 µM; stronger effect = lower value;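 further: fluorescence intensity change per second fitted from 20 to 320 s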
[6] = molecular target: Alpha-2C adrenergic receptor (Homo sapiens) (UniProt P18825); assay: compounds altering alpha2C-coupled GIRK flux – cell-based, HEK293 alpha2C/GIRK1/2, thallium flux, primary screen (AID 624;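 active means fluorescence slope after compound addition differing from the mean of all screened samples at 99.7% confidence, in either direction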;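 further: slope of fluorescence ratio to pre-addition baseline per second over 15 to 24 s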); conditions: thallium flux BTC fluorescence, at 10 µM, actives lie on both sides
Sequence of Alpha-2C adrenergic receptor (Homo sapiens) (P18825 whole entry, looked up): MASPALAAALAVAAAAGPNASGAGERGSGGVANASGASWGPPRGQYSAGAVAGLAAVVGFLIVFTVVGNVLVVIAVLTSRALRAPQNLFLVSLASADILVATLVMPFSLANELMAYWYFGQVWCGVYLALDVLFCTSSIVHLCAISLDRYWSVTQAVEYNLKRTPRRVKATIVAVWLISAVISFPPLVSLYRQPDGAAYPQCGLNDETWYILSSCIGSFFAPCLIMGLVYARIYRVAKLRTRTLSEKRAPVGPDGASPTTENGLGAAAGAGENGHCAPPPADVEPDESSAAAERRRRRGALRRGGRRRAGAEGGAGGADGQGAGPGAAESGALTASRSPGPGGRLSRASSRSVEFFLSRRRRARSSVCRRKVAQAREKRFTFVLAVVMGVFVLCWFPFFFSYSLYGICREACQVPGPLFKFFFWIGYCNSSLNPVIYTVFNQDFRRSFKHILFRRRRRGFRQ

[7] = blockers of RIG-like receptor reporter activation – cell-based, Sendai virus stimulus, luciferase, 10K MLSCN set, TLR/RLR signaling modifier project, primary screen (AID 602276;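 active means inhibition at or above 50% at 10 µM; inactive means inhibition below 50%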;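 further: firefly luciferase from ISG56 promoter only with Renilla not read in this screen; 0% = Sendai virus plus DMSO and 100% = medium plus DMSO without virus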); conditions: HEK293 RL24 IRF3 luciferase reporter, at 10 µM, stronger effect = higher value
[8] = TLR3 IRF3 reporter activation blockers – cell-based, poly I:C stimulus, luciferase, 10K MLSCN set, primary screen (AID 602277;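 active means inhibition of the reporter signal at or above 50%; inactive means inhibition below 50%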); conditions: HEK293-TLR3 RL24 IRF3 luciferase reporter, at 10 µM, stronger effect = higher value

SMILES	cell count [1]	inhibition [1]	inhibition of aggregation [2]	nuclei count [2]	inhibition [3]	nuclei count [3]	fluorescence slope [4]	NADPH fluorescence slope [5]	slope [6]	inhibition [7]	inhibition [8]
N#Cc1nc(COc2ccccc2Cl)oc1N1CCCCCC1	577	1.1% (inactive)	-17.4% (inactive)	92.6%	17.1% (inactive)	102%	-0.431 (inactive)	-5e-05 (inactive)	0.00512 (inactive)	0.19% (inactive)	0.00693% (inactive)
O=C(C1CCCO1)N1CCN(C(c2ccccc2)c2ccccc2)CC1 (centres undefined)	412	2.5% (inactive)	10.8% (inactive)	97.1%	32.4% (inactive)	117%	-0.403 (inactive)	-2.6e-05 (inactive)	0.00589 (inactive)	13.8% (inactive)	27.4% (inactive)
OCCNCC(O)Cn1ccc2ccccc21 (centres undefined)	410	-8.2% (inactive)	-0.3% (inactive)	84.3%	-53.1% (inactive)	181%	-0.624 (inactive)	-5e-05 (inactive)	0.007 (inactive)	12.3% (inactive)	16.7% (inactive)
COC(=O)c1nc(N)sc1-c1ccccc1	592	7.2% (inactive)	9.3% (inactive)	99.9%	4.8% (inactive)	101%	-0.352 (inactive)	2.3e-05 (inactive)	0.00535 (inactive)	11.7% (inactive)	37.7% (inactive)
COC(=O)C1C(=O)C2=C(CC1C)NC(=O)CC2c1ccccc1 (centres undefined)	285	-14.6% (inactive)	14.6% (inactive)	92.8%	48.6% (inactive)	80.1%	-0.388 (inactive)	-4.9e-05 (inactive)	0.00369 (inactive)	9.64% (inactive)	22.4% (inactive)
O=C1C2C3C=CC(C3=C3CCCCC3)C2C(=O)N1c1ccccc1 (centres undefined)	512	-10.1% (inactive)	3.7% (inactive)	104%	-29.2% (inactive)	103%	-0.61 (inactive)	-3.9e-06 (inactive)	0.00655 (inactive)	12.4% (inactive)	16% (inactive)
Cc1ccc(-c2nnc3c4ccccc4c(C)nn23)cc1S(=O)(=O)N1CCN(C)CC1	640	7.2% (inactive)	3.8% (inactive)	96.2%	11.3% (inactive)	81.2%	-0.592 (inactive)	-2.9e-05 (inactive)	0.00436 (inactive)	13.3% (inactive)	30.7% (inactive)
Cc1ccc(O)c(-c2cc(C(=O)Nc3ccc(S(=O)(=O)N4CC(C)OC(C)C4)cc3)[nH]n2)c1 (centres undefined)	371	6.2% (inactive)	0.4% (inactive)	97.2%	0.1% (inactive)	92.7%	-0.478 (inactive)	-0.000199 (inactive)	0.00494 (inactive)	22.4% (inactive)	43.5% (inactive)
O=C(CSc1nnnn1C1CCCC1)NCc1ccc2c(c1)OCO2	816	-13.2% (inactive)	3% (inactive)	87.9%	-15.5% (inactive)	138%	-0.475 (inactive)	-4.8e-05 (inactive)	0.00594 (inactive)	1% (inactive)	22.3% (inactive)
O=C(CCN1C(=O)c2ccccc2C1=O)Nc1ccc(F)cc1	442	4.9% (inactive)	-0.3% (inactive)	117%	14.4% (inactive)	109%	-0.375 (inactive)	4.4e-06 (inactive)	0.00394 (inactive)	9.91% (inactive)	13.8% (inactive)
CN(C)S(=O)(=O)N1CCN(C(=O)N(c2ccccc2)c2ccccc2)CC1	352	-3.3% (inactive)	0% (inactive)	108%	-122% (inactive)	117%	-0.366 (inactive)	-2e-09 (inactive)	0.00704 (inactive)	-19.7% (inactive)	-15.1% (inactive)
CC(=O)Nc1sc2c(c1C#N)CCCCC2	349	0.8% (inactive)	12.1% (inactive)	78.3%	-76.6% (inactive)	115%	-0.396 (inactive)	-5.5e-05 (inactive)	0.00723 (inactive)	-1.89% (inactive)	-4.1% (inactive)
Cc1nnc(NC(=O)c2ccccc2F)s1	421	6% (inactive)	14.2% (inactive)	103%	6.9% (inactive)	125%	-0.614 (inactive)	5.1e-06 (inactive)	0.00652 (inactive)	-6.19% (inactive)	-17.6% (inactive)
O=C(OC1CCOC1=O)c1ccc2ccccc2n1 (centres undefined)	633	4.2% (inactive)	-0.9% (inactive)	100%	38.1% (inactive)	76%	-0.324 (inactive)	2.9e-05 (inactive)	0.00579 (inactive)	20.6% (inactive)	29.1% (inactive)
CCOC(=O)c1sc(NC(=O)COC(=O)Cn2cnc3ccccc32)c(C(=O)OCC)c1C	398	4.3% (inactive)	2.6% (inactive)	90.6%	-109% (inactive)	115%	-0.613 (inactive)	-3e-05 (inactive)	0.00913 (inactive)	13.7% (inactive)	-7.45% (inactive)
CCOC(=O)Cn1c(CN2CCOCC2)nc2c1c(=O)[nH]c(=O)n2C	507	-1% (inactive)	-19.1% (inactive)	102%	-6% (inactive)	118%	-0.601 (inactive)	-4.7e-05 (inactive)	0.00569 (inactive)	15.2% (inactive)	27.7% (inactive)
CC(C)CCSc1nc2c(c(=O)[nH]c(=O)n2C)n1CCCc1ccccc1	618	-5.9% (inactive)	26.4% (inactive)	103%	-34.8% (inactive)	120%	-0.414 (inactive)	-4.8e-05 (inactive)	0.00519 (inactive)	10.3% (inactive)	29.8% (inactive)
CCCc1cc(C(=O)Nc2sc(C)c(C)c2C(=O)OCC)no1	856	2.3% (inactive)	2.1% (inactive)	126%	-79.7% (inactive)	114%	-0.229 (inactive)	-5.5e-06 (inactive)	0.00716 (inactive)	8.68% (inactive)	31.8% (inactive)
CCOc1ccc(/C=N/n2cnnc2)cc1	442	-2.2% (inactive)	-4.7% (inactive)	89.4%	17.6% (inactive)	117%	-0.402 (inactive)	-9.1e-05 (inactive)	0.00521 (inactive)	8.22% (inactive)	20.1% (inactive)
